The supplement of paper PMC10849652
Of roughly 8,800 targets only a part is listed; those with a hit were picked by preference. About 0.5% of all pairs of compound and target were hits. Values without a mark were called inactive.

What was measured:
Test in all cases: log2 fold change, soluble protein after heating vs DMSO (PISA); higher = thermal stabilisation; K562 lysate, 10 uM; active = over 0.2 and 3.5 SD of the protein, either way, in both replicates (recomputed)
[1] = compound: C=CC(=O)N1CCC[C@@H](n2nc(-c3ccc(Oc4ccccc4)cc3)c3c(N)ncnc32)C1 [ibrutinib]
Procedure, shortened: (§1)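 Soluble protein was defined as the supernatant remaining after 21,000xg for 90 min, following pooling of heated aliquots and adjustment to 0.5% NP-40 at 4°C. Before that, crude K562 extract at 1 mg/mL protein in PBS pH 7.4 with 1 mM MgCl2 was treated with 10 μM compound for 30 min and heated for 3 min across 48°C-58°C. Quantification used TMTpro 16plex LC-MS/MS with channel sums equalised, and values are log-two fold changes in thermal stability relative to solvent controls from duplicates.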

[2] = compound: CC(=O)c1cnc2ccc(-c3cc(Cl)c(O)c(Cl)c3)nc2c1N[C@H]1CC[C@H](CN(C)C)CC1
Procedure, shortened: as §1

[3] = compound: CC(C)(C)Cn1c(N)nc2ccc(-c3[nH]c(C(C)(C)C)nc3-c3ccc(F)cc3)nc21 [ralimetinib]
Procedure, shortened: as §1

[4] = compound: CC(C)(O)CC(=O)NCCn1ccc2ncnc(Nc3ccc(Oc4cccc(C(F)(F)F)c4)c(Cl)c3)c21
Procedure, shortened: as §1

[5] = compound: CC(C)C1=C2N=C(C=C(N2N=C1)NCC3=CC=CC=C3)NCCCCCCN
Procedure, shortened: as §1

[6] = compound: CC1=C(C(CC(=O)N1)C2=CC=C(C=C2)C(F)(F)F)C(=O)NC3=C(C=C4C(=C3)C=NN4)F
Procedure, shortened: as §1

[7] = compound: CC1=C(C2=C(C=C1)C(=O)C3=CC=CC=C3N2CCCN)C
Procedure, shortened: as §1

[8] = compound: CC1=C(C=C(C=C1)NC(=O)C2=CC(=CC=C2)C(C)(C)C#N)NC3=CC4=C(C=C3)N=CN(C4=O)C
Procedure, shortened: as §1

[9] = compound: CC1=C(C=C(C=C1)NC(=O)C2=CC(=CC=C2)N(C)C)NC(=O)C3=CC=C(C=C3)O
Procedure, shortened: as §1

[10] = compound: CC1=CC=C(C=C1)SC2=C3C=C(SC3=CN=C2)C(=O)N
Procedure, shortened: as §1

[11] = compound: CCCS(=O)(=O)Nc1ccc(F)c(C(=O)c2c[nH]c3ncc(-c4ccc(Cl)cc4)cc23)c1F [vemurafenib]
Procedure, shortened: as §1

[12] = compound: CCCS(=O)(=O)Nc1ccc(F)c(C(=O)c2c[nH]c3ncc(Cl)cc23)c1F
Procedure, shortened: as §1

[13] = compound: CCN(CCCOc1ccc2c(Nc3cc(CC(=O)Nc4cccc(F)c4)[nH]n3)ncnc2c1)CCOP(=O)(O)O [barasertib]
Procedure, shortened: as §1

[14] = compound: CC[C@@H]1C(=O)N(C)c2cnc(Nc3ccc(C(=O)NC4CCN(C)CC4)cc3OC)nc2N1C1CCCC1
Procedure, shortened: as §1

[15] = compound: CC[C@@H]1C(=O)N(C)c2cnc(Nc3ccc(C(=O)N[C@H]4CC[C@H](N5CCN(CC6CC6)CC5)CC4)cc3OC)nc2N1C(C)C [volasertib]
Procedure, shortened: as §1

[16] = compound: CCn1c(C(=O)N(C2CC2)C2CC2)cc2c3c(ncn3C)c(Nc3cc(C)n(C)n3)nc21
Procedure, shortened: as §1

[17] = compound: CCn1cc(-c2ccnc3[nH]c(-c4cccc(CN(C)C)c4)cc23)c(-c2ccc(NC(=O)N(C)C)cc2)n1
Procedure, shortened: as §1

[18] = compound: CN1CCC(CNc2ccc3ncc(-c4cccc(OC(F)(F)F)c4)n3n2)CC1
Procedure, shortened: as §1

[19] = compound: CN1CCN(CCOc2cc(OC3CCOCC3)c3c(Nc4c(Cl)ccc5c4OCO5)ncnc3c2)CC1 [saracatinib]
Procedure, shortened: as §1

[20] = compound: CN1CCN(c2nc(C3=C(c4c[nH]c5ccccc45)C(=O)NC3=O)c3ccccc3n2)CC1 [sotrastaurin]
Procedure, shortened: as §1

UniProt P00352, sequence (P00352 whole entry, looked up): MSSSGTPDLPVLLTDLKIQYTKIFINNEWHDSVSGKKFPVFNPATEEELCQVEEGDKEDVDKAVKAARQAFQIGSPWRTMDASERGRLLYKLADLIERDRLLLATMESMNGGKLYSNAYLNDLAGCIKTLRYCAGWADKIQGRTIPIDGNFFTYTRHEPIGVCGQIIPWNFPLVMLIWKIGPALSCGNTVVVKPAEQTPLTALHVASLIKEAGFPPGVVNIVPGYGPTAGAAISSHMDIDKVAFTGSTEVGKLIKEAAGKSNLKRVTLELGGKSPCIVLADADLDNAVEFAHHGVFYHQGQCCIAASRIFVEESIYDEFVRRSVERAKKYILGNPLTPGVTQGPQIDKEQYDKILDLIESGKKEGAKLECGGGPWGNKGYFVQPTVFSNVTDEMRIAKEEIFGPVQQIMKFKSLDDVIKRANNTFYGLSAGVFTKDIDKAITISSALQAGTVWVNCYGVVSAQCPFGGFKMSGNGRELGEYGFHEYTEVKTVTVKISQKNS
UniProt Q6NXE6, sequence (Q6NXE6 whole entry, looked up): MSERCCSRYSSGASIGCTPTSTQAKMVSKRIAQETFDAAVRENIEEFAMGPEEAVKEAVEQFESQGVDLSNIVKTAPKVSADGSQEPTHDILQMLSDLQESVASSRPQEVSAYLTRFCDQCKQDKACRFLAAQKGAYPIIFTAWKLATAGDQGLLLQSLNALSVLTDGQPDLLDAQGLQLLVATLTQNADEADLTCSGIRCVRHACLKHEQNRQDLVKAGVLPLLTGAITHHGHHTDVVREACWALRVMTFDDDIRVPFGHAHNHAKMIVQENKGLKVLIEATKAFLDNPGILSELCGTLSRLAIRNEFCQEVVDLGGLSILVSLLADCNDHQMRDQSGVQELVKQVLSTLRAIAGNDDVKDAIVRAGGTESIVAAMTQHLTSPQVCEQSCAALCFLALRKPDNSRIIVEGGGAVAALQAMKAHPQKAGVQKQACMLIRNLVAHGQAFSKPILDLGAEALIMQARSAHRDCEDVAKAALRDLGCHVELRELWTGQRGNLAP
UniProt P05091, sequence (P05091 whole entry, looked up): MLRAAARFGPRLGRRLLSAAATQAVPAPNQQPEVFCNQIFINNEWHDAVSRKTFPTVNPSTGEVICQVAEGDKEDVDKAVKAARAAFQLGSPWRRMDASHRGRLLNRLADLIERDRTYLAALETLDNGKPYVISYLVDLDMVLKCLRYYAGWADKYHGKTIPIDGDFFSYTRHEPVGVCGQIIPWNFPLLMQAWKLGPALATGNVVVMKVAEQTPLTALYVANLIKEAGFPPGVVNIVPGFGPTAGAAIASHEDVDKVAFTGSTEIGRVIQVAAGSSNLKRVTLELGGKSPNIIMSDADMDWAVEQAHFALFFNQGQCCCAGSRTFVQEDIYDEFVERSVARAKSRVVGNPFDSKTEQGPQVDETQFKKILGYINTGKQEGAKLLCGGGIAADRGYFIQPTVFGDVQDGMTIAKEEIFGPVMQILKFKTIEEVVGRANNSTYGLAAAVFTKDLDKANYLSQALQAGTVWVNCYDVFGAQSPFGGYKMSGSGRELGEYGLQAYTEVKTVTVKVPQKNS
UniProt P51825, sequence (P51825 whole entry, looked up): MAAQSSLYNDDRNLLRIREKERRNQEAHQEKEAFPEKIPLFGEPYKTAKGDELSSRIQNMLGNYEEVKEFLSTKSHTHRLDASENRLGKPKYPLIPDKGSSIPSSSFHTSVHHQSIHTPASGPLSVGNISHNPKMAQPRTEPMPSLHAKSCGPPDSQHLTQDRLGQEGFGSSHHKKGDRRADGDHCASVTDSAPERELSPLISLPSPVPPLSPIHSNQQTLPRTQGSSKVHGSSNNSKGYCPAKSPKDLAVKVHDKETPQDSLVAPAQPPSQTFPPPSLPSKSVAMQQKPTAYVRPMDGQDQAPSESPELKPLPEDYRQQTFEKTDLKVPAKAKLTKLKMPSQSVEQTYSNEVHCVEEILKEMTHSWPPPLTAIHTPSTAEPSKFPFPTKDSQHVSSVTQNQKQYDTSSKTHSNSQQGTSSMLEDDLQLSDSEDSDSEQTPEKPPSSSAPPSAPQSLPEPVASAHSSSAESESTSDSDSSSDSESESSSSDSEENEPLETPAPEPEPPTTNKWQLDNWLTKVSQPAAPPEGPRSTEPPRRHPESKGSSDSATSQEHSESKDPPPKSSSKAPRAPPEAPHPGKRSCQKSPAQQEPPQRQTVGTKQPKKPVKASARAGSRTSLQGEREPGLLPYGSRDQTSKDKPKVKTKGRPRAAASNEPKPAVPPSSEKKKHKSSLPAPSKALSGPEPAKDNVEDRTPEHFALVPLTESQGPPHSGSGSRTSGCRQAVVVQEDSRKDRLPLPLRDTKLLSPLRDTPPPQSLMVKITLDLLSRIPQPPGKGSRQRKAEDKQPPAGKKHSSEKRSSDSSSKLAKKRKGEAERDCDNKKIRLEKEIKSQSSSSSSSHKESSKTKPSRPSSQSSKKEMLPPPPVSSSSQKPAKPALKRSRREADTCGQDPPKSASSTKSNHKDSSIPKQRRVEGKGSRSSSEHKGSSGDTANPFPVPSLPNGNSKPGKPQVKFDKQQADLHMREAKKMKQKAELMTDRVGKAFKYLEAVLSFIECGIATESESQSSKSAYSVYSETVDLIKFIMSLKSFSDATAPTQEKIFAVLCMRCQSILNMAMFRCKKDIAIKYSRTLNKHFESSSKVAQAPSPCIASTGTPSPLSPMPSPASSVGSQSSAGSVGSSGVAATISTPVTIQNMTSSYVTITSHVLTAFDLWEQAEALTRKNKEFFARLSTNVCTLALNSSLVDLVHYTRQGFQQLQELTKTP
UniProt Q12797, sequence (Q12797 whole entry, looked up): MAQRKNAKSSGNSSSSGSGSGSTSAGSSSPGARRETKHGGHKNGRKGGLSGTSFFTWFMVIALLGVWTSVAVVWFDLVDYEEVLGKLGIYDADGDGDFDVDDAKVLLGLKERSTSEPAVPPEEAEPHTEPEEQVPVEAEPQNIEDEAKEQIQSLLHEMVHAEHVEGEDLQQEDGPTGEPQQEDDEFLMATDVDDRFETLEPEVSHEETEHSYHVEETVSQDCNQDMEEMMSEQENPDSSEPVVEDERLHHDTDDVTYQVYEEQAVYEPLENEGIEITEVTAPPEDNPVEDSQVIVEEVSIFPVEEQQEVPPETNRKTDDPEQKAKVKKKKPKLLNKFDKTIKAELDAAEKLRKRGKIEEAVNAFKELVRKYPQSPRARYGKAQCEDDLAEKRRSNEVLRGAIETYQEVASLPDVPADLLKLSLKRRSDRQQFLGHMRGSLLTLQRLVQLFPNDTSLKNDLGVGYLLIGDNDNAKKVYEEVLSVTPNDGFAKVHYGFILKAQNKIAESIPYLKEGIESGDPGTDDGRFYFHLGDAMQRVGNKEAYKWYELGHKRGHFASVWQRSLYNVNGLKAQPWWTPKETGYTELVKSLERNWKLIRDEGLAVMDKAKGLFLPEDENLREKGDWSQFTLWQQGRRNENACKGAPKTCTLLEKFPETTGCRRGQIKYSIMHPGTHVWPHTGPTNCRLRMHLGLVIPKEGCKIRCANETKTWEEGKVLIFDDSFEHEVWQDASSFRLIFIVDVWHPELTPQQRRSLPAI
UniProt Q9Y6B7, sequence (Q9Y6B7 whole entry, looked up): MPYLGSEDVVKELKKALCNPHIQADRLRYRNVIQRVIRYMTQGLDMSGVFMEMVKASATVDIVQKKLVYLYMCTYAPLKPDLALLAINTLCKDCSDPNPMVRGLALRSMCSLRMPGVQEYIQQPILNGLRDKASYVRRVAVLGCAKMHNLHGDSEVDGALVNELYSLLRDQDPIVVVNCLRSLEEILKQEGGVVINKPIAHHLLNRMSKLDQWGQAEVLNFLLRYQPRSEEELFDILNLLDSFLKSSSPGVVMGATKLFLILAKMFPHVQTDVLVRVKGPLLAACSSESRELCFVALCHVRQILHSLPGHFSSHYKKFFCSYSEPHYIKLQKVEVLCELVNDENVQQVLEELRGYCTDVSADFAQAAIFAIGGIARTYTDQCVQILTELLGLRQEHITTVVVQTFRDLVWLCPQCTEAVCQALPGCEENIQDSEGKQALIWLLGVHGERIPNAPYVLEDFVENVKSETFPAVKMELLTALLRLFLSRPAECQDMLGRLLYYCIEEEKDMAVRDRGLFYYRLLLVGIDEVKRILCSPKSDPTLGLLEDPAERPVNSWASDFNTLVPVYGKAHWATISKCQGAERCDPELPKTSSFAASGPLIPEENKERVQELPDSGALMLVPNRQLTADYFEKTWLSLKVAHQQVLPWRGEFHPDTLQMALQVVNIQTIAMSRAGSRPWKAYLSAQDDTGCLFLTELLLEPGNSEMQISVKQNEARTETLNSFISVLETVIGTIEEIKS
UniProt Q9BR61, sequence (Q9BR61 whole entry, looked up): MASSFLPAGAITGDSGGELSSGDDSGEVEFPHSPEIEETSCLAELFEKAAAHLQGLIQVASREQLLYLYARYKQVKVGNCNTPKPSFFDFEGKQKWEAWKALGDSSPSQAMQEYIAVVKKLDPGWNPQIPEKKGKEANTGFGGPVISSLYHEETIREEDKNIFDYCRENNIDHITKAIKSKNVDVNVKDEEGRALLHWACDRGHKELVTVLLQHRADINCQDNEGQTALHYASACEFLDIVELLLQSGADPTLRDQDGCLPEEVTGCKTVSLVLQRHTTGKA

| Target | log2 fold change [1] | log2 fold change [2] | log2 fold change [3] | log2 fold change [4] | log2 fold change [5] | log2 fold change [6] | log2 fold change [7] | log2 fold change [8] | log2 fold change [9] | log2 fold change [10] | log2 fold change [11] | log2 fold change [12] | log2 fold change [13] | log2 fold change [14] | log2 fold change [15] | log2 fold change [16] | log2 fold change [17] | log2 fold change [18] | log2 fold change [19] | log2 fold change [20] |
| --- | --- | --- | --- | --- | --- | --- | --- | --- | --- | --- | --- | --- | --- | --- | --- | --- | --- | --- | --- | --- |
| AMPD3 isoform 4 (UniProt Q01432) | 0.05 | 0.001 | 0.037 | -0.041 | -0.019 | -0.029 | 0.011 | 0.006 | -0.004 | -0.005 | -0.021 | 0.005 | 0.017 | -0.033 | -0.026 | -0.029 | 0.1 | -0.046 | 0.043 | 0.024 |
| ASPH (UniProt Q12797) | 0.015 | -0.004 | -0.006 | -0.001 | -0.028 | 0.052 | 0.076 | -0.025 | 0.025 | 0 | 0.009 | 0.009 | -0.001 | 0.03 | 0.002 | -0.018 | 0.011 | -0.024 | 0.055 | 0.01 |
| ARMC6 (UniProt Q6NXE6) | 0.023 | 0.005 | 0.007 | -0.005 | 0.002 | -0.013 | 0.001 | -0.011 | 0.016 | 0 | -0.053 | 0.02 | 0.071 | -0.136 | -0.056 | 0.019 | 0.002 | -0.035 | 0.013 | 0.019 |
| AKAP8L (UniProt Q9ULX6) | 0 | -0.046 | 0.002 | -0.019 | 0.009 | -0.02 | 0.003 | -0.271 (active) | 0.046 | 0.032 | -0.003 | 0.033 | -0.066 | -0.036 | -0.042 | 0.019 | -0.042 | -0.01 | 0.002 | 0.013 |
| ABHD16A (UniProt O95870) | -0.01 | 0.004 | 0.029 | 0.018 | 0.027 | -0.022 | 0.03 | -0.031 | -0.077 | -0.011 | 0.074 | 0.012 | 0.026 | 0.141 | 0.002 | -0.059 | -0.001 | 0.019 | 0.021 | 0.051 |
| ANAPC7 (UniProt Q9UJX3) | -0.007 | 0.002 | 0.015 | -0.009 | 0.001 | 0.01 | 0.002 | 0.022 | 0.023 | 0.01 | -0.026 | 0.033 | -0.02 | -0.035 | -0.029 | 0.016 | -0.022 | -0.03 | 0.025 | -0.001 |
| ALDH1A1 (UniProt P00352) | 0.092 | 0.019 | 0.037 | 0.037 | -0.029 | 0 | 0.26 (active) | -0.005 | 0.028 | 0.011 | -0.027 | 0.001 | -0.014 | -0.016 | -0.005 | -0.052 | 0.051 | -0.09 | 0.272 | 0.001 |
| ARHGEF1 (UniProt M0QZR4) | -0.009 | -0.001 | 0.009 | -0.008 | 0.019 | -0.015 | 0.007 | 0.002 | 0.015 | 0.005 | 0.014 | 0.004 | 0.023 | -0.025 | -0.041 | 0.014 | -0.08 | 0.013 | 0.009 | 0.018 |
| AP4B1 (UniProt Q9Y6B7) | -0.028 | -0.048 | -0.044 | 0 | 0.034 | 0.003 | -0.027 | -0.02 | -0.041 | -0.041 | 0.026 | 0.087 | 0.028 | -0.01 | -0.009 | 0.011 | -0.035 | 0.02 | 0.042 | -0.027 |
| AFF1 isoform 2 (UniProt P51825) | 0.136 | -0.028 | 0.078 | -0.02 | -0.001 | 0.037 | -0.047 | 0.023 | 0.02 | -0.002 | -0.059 | 0.007 | 0.033 | 0.068 | -0.043 | -0.023 | -0.307 | 0.125 | -0.015 | 0.029 |
| ABCF2 isoform 2 (UniProt Q9UG63) | -0.012 | 0.013 | 0.059 | 0.003 | 0.01 | 0.007 | -0.008 | -0.013 | 0.021 | 0.012 | 0.017 | 0.002 | -0.014 | -0.072 | -0.045 | 0.026 | -0.008 | -0.026 | 0 | 0.036 |
| ACBD6 (UniProt Q9BR61) | 0.007 | 0.038 | 0.012 | -0.039 | 0.002 | 0.034 | 0.001 | 0.062 | 0.027 | -0.057 | 0.028 | 0.035 | -0.006 | -0.025 | -0.082 | 0.013 | -0.009 | 0.006 | -0.015 | 0.014 |
| ALDH2 (UniProt P05091) | -0.001 | 0.081 | 0.002 | -0.012 | 0.199 | -0.013 | 0.014 | -0.081 | 0 | 0.01 | -0.083 | 0.011 | -0.012 | -0.012 | -0.017 | -0.011 | 0.007 | -0.009 | 0.012 | 0 |
| ASCC2 (UniProt Q9H1I8) | -0.328 (active) | 0.029 | 0.057 | -0.041 | 0.012 | 0.004 | 0.02 | 0.01 | 0.064 | -0.01 | 0.037 | 0.069 | 0.025 | -0.054 | -0.024 | 0.007 | 0.051 | -0.103 | 0.04 | 0.027 |
| ABL2 (UniProt P42684) | 0.586 (active) | 0.078 | 0.005 | 0.002 | 0.002 | -0.057 | -0.112 | 0.154 | 0.093 | -0.046 | 0.233 | 0.222 | -0.002 | 0.11 | -0.05 | 0.009 | 0.039 | -0.128 | 0.254 | -0.02 |
